Sequences and labels used below:
B1: ENSMUSG00000043670.217|Diras1|25:29;58:70;94:99;102:106;111:115;225:229 (ssRNA)
RNA: GGGAGUUCUACAGUCCGACGAUCGCUUCGAUAUCCGCAUGCUAGGAUGGGGUGUUCUUGCACCACUUACACAUCUUAGUGAGACCACAGUGUAAGUGGCCCACACACACACACGGGGGGGGCACCUAGACAUUGUGCACACACUCAUACGCUCACACAUUUCAGGGGUGGGUGACACAGGCCUGUCUGAUGAGCACCAGGUCUGUUCCAGGCUGUGGCAAGCUGGCUCCUGGCUCAGAAGUGACAAAGCUGCAGUACAGAGGCCUCACACACAGGUCAUCACCUCACAGUGGCUACAGACCAGCUCUUGCGGUCGCACUAGUGUGGAAUUCUCGGGUGUCAAGG
B2: ENSMUSG00000042529.427|Kcnj12|1:9;32:37;194:198 (ssRNA)
RNA: GGGAGUUCUACAGUCCGACGAUCGCUUCGAUAUCCGCAUGCUACACACAUACUGAAUGUCAGUGGCUUGGGUGCACACACGAGAGAGAGAGAGAGAGAGAGAGAGAGAGAGAGAGAGAGAGAGAGAGAGAGCUGCACAGGAUGAAGCAGCUGCCCUGAGCCCAUCUGGUGCUGUGCACCUGGUCCUUGUCCAGCCGAGGGCCUGGGGGCAGAAGAACACACCAUAGGGAGGCCCUUCAUACGGUGUCUGCCCUAUGUGAGGUCAUAGAAUGUUAAAUCUAUUUUAAACGGUGAAACUGGAGAACUCUUGCGGUCGCACUAGUGUGGAAUUCUCGGGUGUCAAGG
B3: ENSMUSG00000042529.426|Kcnj12|5:15;38:43;200:204 (ssRNA)
RNA: GGGAGUUCUACAGUCCGACGAUCGCUUCGAUAUCCGCAUGCUACAGGCACACACAUACUGAAUGUCAGUGGCUUGGGUGCACACACGAGAGAGAGAGAGAGAGAGAGAGAGAGAGAGAGAGAGAGAGAGAGAGAGAGCUGCACAGGAUGAAGCAGCUGCCCUGAGCCCAUCUGGUGCUGUGCACCUGGUCCUUGUCCAGCCGAGGGCCUGGGGGCAGAAGAACACACCAUAGGGAGGCCCUUCAUACGGUGUCUGCCCUAUGUGAGGUCAUAGAAUGUUAAAUCUAUUUUAAACGGUGAAACUCUCUUGCGGUCGCACUAGUGUGGAAUUCUCGGGUGUCAAGG
B4: ENSMUSG00000042529.421|Kcnj12|1:5;10:15;19:23;35:45;68:73;230:234 (ssRNA)
RNA: GGGAGUUCUACAGUCCGACGAUCGCUUCGAUAUCCGCAUGCUACACACAACAACACACAGGCACACGAGGUCCCAGGCACACACAUACUGAAUGUCAGUGGCUUGGGUGCACACACGAGAGAGAGAGAGAGAGAGAGAGAGAGAGAGAGAGAGAGAGAGAGAGAGAGCUGCACAGGAUGAAGCAGCUGCCCUGAGCCCAUCUGGUGCUGUGCACCUGGUCCUUGUCCAGCCGAGGGCCUGGGGGCAGAAGAACACACCAUAGGGAGGCCCUUCAUACGGUGUCUGCCCUAUGUGAGGUCAUAGCUCUUGCGGUCGCACUAGUGUGGAAUUCUCGGGUGUCAAGG
B5: ENSMUSG00000042529.419|Kcnj12|1:17;22:27;31:35;47:57;80:85;242:246 (ssRNA)
RNA: GGGAGUUCUACAGUCCGACGAUCGCUUCGAUAUCCGCAUGCUACACACACACACACACACAACAACACACAGGCACACGAGGUCCCAGGCACACACAUACUGAAUGUCAGUGGCUUGGGUGCACACACGAGAGAGAGAGAGAGAGAGAGAGAGAGAGAGAGAGAGAGAGAGAGAGAGAGCUGCACAGGAUGAAGCAGCUGCCCUGAGCCCAUCUGGUGCUGUGCACCUGGUCCUUGUCCAGCCGAGGGCCUGGGGGCAGAAGAACACACCAUAGGGAGGCCCUUCAUACGGUGUCUGCCCUAUCUCUUGCGGUCGCACUAGUGUGGAAUUCUCGGGUGUCAAGG
B6: ENSMUSG00000042529.425|Kcnj12|11:21;44:49;206:210 (ssRNA)
RNA: GGGAGUUCUACAGUCCGACGAUCGCUUCGAUAUCCGCAUGCUAAGGUCCCAGGCACACACAUACUGAAUGUCAGUGGCUUGGGUGCACACACGAGAGAGAGAGAGAGAGAGAGAGAGAGAGAGAGAGAGAGAGAGAGAGAGAGCUGCACAGGAUGAAGCAGCUGCCCUGAGCCCAUCUGGUGCUGUGCACCUGGUCCUUGUCCAGCCGAGGGCCUGGGGGCAGAAGAACACACCAUAGGGAGGCCCUUCAUACGGUGUCUGCCCUAUGUGAGGUCAUAGAAUGUUAAAUCUAUUUUAAACGGUCUCUUGCGGUCGCACUAGUGUGGAAUUCUCGGGUGUCAAGG
B7: ENSMUSG00000042529.424|Kcnj12|1:5;17:27;50:55;212:216 (ssRNA)
RNA: GGGAGUUCUACAGUCCGACGAUCGCUUCGAUAUCCGCAUGCUACACACGAGGUCCCAGGCACACACAUACUGAAUGUCAGUGGCUUGGGUGCACACACGAGAGAGAGAGAGAGAGAGAGAGAGAGAGAGAGAGAGAGAGAGAGAGAGAGCUGCACAGGAUGAAGCAGCUGCCCUGAGCCCAUCUGGUGCUGUGCACCUGGUCCUUGUCCAGCCGAGGGCCUGGGGGCAGAAGAACACACCAUAGGGAGGCCCUUCAUACGGUGUCUGCCCUAUGUGAGGUCAUAGAAUGUUAAAUCUAUUUUACUCUUGCGGUCGCACUAGUGUGGAAUUCUCGGGUGUCAAGG
B8: ENSMUSG00000042529.423|Kcnj12|7:11;23:33;56:61;218:222 (ssRNA)
RNA: GGGAGUUCUACAGUCCGACGAUCGCUUCGAUAUCCGCAUGCUAGUGAGGCACACGAGGUCCCAGGCACACACAUACUGAAUGUCAGUGGCUUGGGUGCACACACGAGAGAGAGAGAGAGAGAGAGAGAGAGAGAGAGAGAGAGAGAGAGAGAGAGCUGCACAGGAUGAAGCAGCUGCCCUGAGCCCAUCUGGUGCUGUGCACCUGGUCCUUGUCCAGCCGAGGGCCUGGGGGCAGAAGAACACACCAUAGGGAGGCCCUUCAUACGGUGUCUGCCCUAUGUGAGGUCAUAGAAUGUUAAAUCUCUCUUGCGGUCGCACUAGUGUGGAAUUCUCGGGUGUCAAGG
B9: ENSMUSG00000042529.420|Kcnj12|1:11;16:21;25:29;41:51;74:79;236:240 (ssRNA)
RNA: GGGAGUUCUACAGUCCGACGAUCGCUUCGAUAUCCGCAUGCUACACACACACACAACAACACACAGGCACACGAGGUCCCAGGCACACACAUACUGAAUGUCAGUGGCUUGGGUGCACACACGAGAGAGAGAGAGAGAGAGAGAGAGAGAGAGAGAGAGAGAGAGAGAGAGAGCUGCACAGGAUGAAGCAGCUGCCCUGAGCCCAUCUGGUGCUGUGCACCUGGUCCUUGUCCAGCCGAGGGCCUGGGGGCAGAAGAACACACCAUAGGGAGGCCCUUCAUACGGUGUCUGCCCUAUGUGAGGCUCUUGCGGUCGCACUAGUGUGGAAUUCUCGGGUGUCAAGG
B10: ENSMUSG00000042529.422|Kcnj12|4:9;13:17;29:39;62:67;224:228 (ssRNA)
RNA: GGGAGUUCUACAGUCCGACGAUCGCUUCGAUAUCCGCAUGCUAACAACACACAGGCACACGAGGUCCCAGGCACACACAUACUGAAUGUCAGUGGCUUGGGUGCACACACGAGAGAGAGAGAGAGAGAGAGAGAGAGAGAGAGAGAGAGAGAGAGAGAGAGCUGCACAGGAUGAAGCAGCUGCCCUGAGCCCAUCUGGUGCUGUGCACCUGGUCCUUGUCCAGCCGAGGGCCUGGGGGCAGAAGAACACACCAUAGGGAGGCCCUUCAUACGGUGUCUGCCCUAUGUGAGGUCAUAGAAUGUUCUCUUGCGGUCGCACUAGUGUGGAAUUCUCGGGUGUCAAGG
B11: ENSMUSG00000042529.274|Kcnj12 (ssRNA)
RNA: GGGAGUUCUACAGUCCGACGAUCGCUUCGAUAUCCGCAUGCUAGUGUGCUUACCUGCCACUCACCUCUCUAUCUAGUUGUCGAGUCUAGGGAAGGGCAGAGGGUGGGUCCUGGCCACUGGGUGCCACUGUGGGAGCCGGGGCACCUGUCAUUCUUUCUGAGUAGGUGGGCCUGUAUCCAGAGCAGGGUCUAGGGGCUCCUGCUCCCGGCUCAUCUCAGUGGCCUGAAGCAUUCAAAACUCUAGCCAGCCCCAUCCUCCUCCCUGCCAGAAUGGUCCAGUCCCUGGGCCCUGCUGGAGAGCAGCCUCUUGCGGUCGCACUAGUGUGGAAUUCUCGGGUGUCAAGG
B12: ENSMUSG00000004113.47|Cacna1b (ssRNA)
RNA: GGGAGUUCUACAGUCCGACGAUCGCUUCGAUAUCCGCAUGCUAGCUAUCACUGCACUUUGGGACUCAGCACUGGCGUCCGGGCGCGGCACAGCUACCACCACCCCGAUCAGGACCACUGGUGCUAGCUGCACCACGACCACCCAUGUACCAGCUCCAUGGGUGAGGGUUCCAGUUGAUGAGUUUUAUCAUCCGCUCUGGGCUGUGGGGUCACAGCCCUGGGAGGAGGGCCCUCACAUCUCGGCCUCUGUGGUGGAGGCUCCUGCUUCCCUCCCUCCCUCCCUUUUACACUGGAUAGACUAAUACUCUUGCGGUCGCACUAGUGUGGAAUUCUCGGGUGUCAAGG
B13: ENSMUSG00000004113.89|Cacna1b|48:52;211:215;227:232 (ssRNA)
RNA: GGGAGUUCUACAGUCCGACGAUCGCUUCGAUAUCCGCAUGCUAGACUAAUAAAGCCCUUUCUUAGAGGGACAUGGUUCUCUCUAUCCUCCACACAACUGCCUUCCUGGGUUCCAUGCCAGAUGUUGGAUCCUAAGCAGGAGGUAGCUGAGUUGAGAUGGACCCAGCAAAUCCAAAUCCUAUGUCAUGGCCUCCAGCAUCCAGGGUGGGUCCUUGGGACUUUUCUUAGGAGGGACUUUCUGAGCCUCGUGGAGACACACGUUUGUCCAAAACACACGCAUGGGAGAUAGGGUACCCCUGAAAGCCUCUUGCGGUCGCACUAGUGUGGAAUUCUCGGGUGUCAAGG

Whole data set: some 9,900 sequences, median “r (bound/input frequency ratio)” near 0.7, cut for the highest 2% near 6.5. The full list was thinned out, with the highest values kept by preference.

The assay deals with TDP-43 (Homo sapiens, UniProt Q13148 1-414). The experiment in a line: RNA Bind-n-Seq with designed 260-mer pool; 25 mM Tris-HCl, 150 mM KCl, 3 mM MgCl2, BSA (printed 500 mg/mL), 20 units/mL SUPERase IN; pH not stated; 500 nM RNA pool, 1 h, 4 C; TDP-43 5, 50, 500 nM; high values mean tight binding. Particulars: protein: recombinant; tags: SBP (GST cleaved off with PreScission; pGEX-GST-SBP). The method in brief: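 For each oligo, R gives binding as its mapped-read-normalized abundance after pulldown divided by its abundance in input. Bead-captured SBP-tagged TDP-43 (5, 50 or 500 nM) was incubated with 500 nM of an in vitro-transcribed 260-nt 3′ UTR oligo pool for 1 h at 4 °C in 25 mM Tris-HCl, 150 mM KCl, 3 mM MgCl2, BSA and SUPERase IN on streptavidin beads. Washed, biotin-eluted RNA was reverse transcribed, PCR-amplified and sequenced.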
Sequence of TDP-43 (Q13148 whole entry): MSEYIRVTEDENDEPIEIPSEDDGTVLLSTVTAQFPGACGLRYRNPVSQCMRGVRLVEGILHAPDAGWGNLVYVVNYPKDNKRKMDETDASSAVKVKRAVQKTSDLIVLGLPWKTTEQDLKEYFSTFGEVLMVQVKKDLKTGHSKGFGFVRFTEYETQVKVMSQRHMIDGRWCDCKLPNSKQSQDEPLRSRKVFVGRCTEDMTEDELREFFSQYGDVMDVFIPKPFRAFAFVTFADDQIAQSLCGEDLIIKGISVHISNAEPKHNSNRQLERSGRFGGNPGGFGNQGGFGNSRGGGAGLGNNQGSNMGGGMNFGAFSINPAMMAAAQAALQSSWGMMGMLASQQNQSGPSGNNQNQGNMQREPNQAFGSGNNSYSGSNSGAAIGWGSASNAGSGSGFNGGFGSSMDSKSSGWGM
Take B1: the binding signal was 0.883 R (bound/input frequency ratio).
As to B2, the binding signal is 5.49 R (bound/input frequency ratio).
The result for B3 reads 5.67 R (bound/input frequency ratio); that for B4, 7.21 R (bound/input frequency ratio).
For B5, the binding signal is 6.45 R (bound/input frequency ratio).
For B6, the binding signal is 6.2 R (bound/input frequency ratio).
Then B7, with 6.55 R (bound/input frequency ratio); and B8, with 7.58 R (bound/input frequency ratio); and B9, with 4.97 R (bound/input frequency ratio).
The result for B10 reads 6.32 R (bound/input frequency ratio); that for B11, 0.622 R (bound/input frequency ratio); that for B12, 0.27 R (bound/input frequency ratio).
With B13, the binding signal is 0.504 R (bound/input frequency ratio).

(Values after publication PMC12864922, “TDP-43 directly inhibits mRNA accumulation in neurites through modulation of mRNA stability”.)
